Data published in PMC12529666, “Dysregulation of AGO2-miRNA dynamics underlies the AGO2-associated Lessel–Kreienkamp syndrome”.
Numbering of substitutions follows the chain as printed.

B1: ATGCTTCG (ssRNA)
RNA 1: GAGUUCUACAGUCCGACGAUCCCAACAUGCUUCGCACCUGGAAUUCUCGGGUGCCAA
RNA 2: UGGAGUGUGACAAUGGUGUUUG
DNA 1: GATCGTCGGACTGTAGAACTC
DNA 2: TTGGCACCCGAGAATTCCA
modifications: constant regions annealed to DNA blockers; guide miR-122 5' phosphate
B2: ATACCTCG (ssRNA)
RNA 1: B1 RNA 1 with G29A, U31C
RNA 2: UGGAGUGUGACAAUGGUGUUUG
DNA 1: GATCGTCGGACTGTAGAACTC
DNA 2: TTGGCACCCGAGAATTCCA
modifications: constant regions annealed to DNA blockers; guide miR-122 5' phosphate
B3: ATACTTCG (ssRNA)
RNA 1: B1 RNA 1 with G29A
RNA 2: UGGAGUGUGACAAUGGUGUUUG
DNA 1: GATCGTCGGACTGTAGAACTC
DNA 2: TTGGCACCCGAGAATTCCA
modifications: constant regions annealed to DNA blockers; guide miR-122 5' phosphate
B4: ACGCTTCG (ssRNA)
RNA 1: B1 RNA 1 with U28C
RNA 2: UGGAGUGUGACAAUGGUGUUUG
DNA 1: GATCGTCGGACTGTAGAACTC
DNA 2: TTGGCACCCGAGAATTCCA
modifications: constant regions annealed to DNA blockers; guide miR-122 5' phosphate
B5: GCATCTTG (ssRNA)
RNA 1: B1 RNA 1 with A27G, U28C, G29A, C30U, U31C, C33U
RNA 2: UGGAGUGUGACAAUGGUGUUUG
DNA 1: GATCGTCGGACTGTAGAACTC
DNA 2: TTGGCACCCGAGAATTCCA
modifications: constant regions annealed to DNA blockers; guide miR-122 5' phosphate
B6: GTACCCCG (ssRNA)
RNA 1: B1 RNA 1 with A27G, G29A, U31C, U32C
RNA 2: UGGAGUGUGACAAUGGUGUUUG
DNA 1: GATCGTCGGACTGTAGAACTC
DNA 2: TTGGCACCCGAGAATTCCA
modifications: constant regions annealed to DNA blockers; guide miR-122 5' phosphate
B7: GCATTTCG (ssRNA)
RNA 1: B1 RNA 1 with A27G, U28C, G29A, C30U
RNA 2: UGGAGUGUGACAAUGGUGUUUG
DNA 1: GATCGTCGGACTGTAGAACTC
DNA 2: TTGGCACCCGAGAATTCCA
modifications: constant regions annealed to DNA blockers; guide miR-122 5' phosphate
B8: GTACTCTG (ssRNA)
RNA 1: B1 RNA 1 with A27G, G29A, U32C, C33U
RNA 2: UGGAGUGUGACAAUGGUGUUUG
DNA 1: GATCGTCGGACTGTAGAACTC
DNA 2: TTGGCACCCGAGAATTCCA
modifications: constant regions annealed to DNA blockers; guide miR-122 5' phosphate
B9: ACATTCTA (ssRNA)
RNA 1: B1 RNA 1 with U28C, G29A, C30U, U32C, C33U, G34A
RNA 2: UGGAGUGUGACAAUGGUGUUUG
DNA 1: GATCGTCGGACTGTAGAACTC
DNA 2: TTGGCACCCGAGAATTCCA
modifications: constant regions annealed to DNA blockers; guide miR-122 5' phosphate
B10: ATATCCTA (ssRNA)
RNA 1: B1 RNA 1 with G29A, C30U, U31C, U32C, C33U, G34A
RNA 2: UGGAGUGUGACAAUGGUGUUUG
DNA 1: GATCGTCGGACTGTAGAACTC
DNA 2: TTGGCACCCGAGAATTCCA
modifications: constant regions annealed to DNA blockers; guide miR-122 5' phosphate
B11: ACGTCTTG (ssRNA)
RNA 1: B1 RNA 1 with U28C, C30U, U31C, C33U
RNA 2: UGGAGUGUGACAAUGGUGUUUG
DNA 1: GATCGTCGGACTGTAGAACTC
DNA 2: TTGGCACCCGAGAATTCCA
modifications: constant regions annealed to DNA blockers; guide miR-122 5' phosphate
B12: ATGTCTCG (ssRNA)
RNA 1: B1 RNA 1 with C30U, U31C
RNA 2: UGGAGUGUGACAAUGGUGUUUG
DNA 1: GATCGTCGGACTGTAGAACTC
DNA 2: TTGGCACCCGAGAATTCCA
modifications: constant regions annealed to DNA blockers; guide miR-122 5' phosphate
B13: ATGTCCCG (ssRNA)
RNA 1: B1 RNA 1 with C30U, U31C, U32C
RNA 2: UGGAGUGUGACAAUGGUGUUUG
DNA 1: GATCGTCGGACTGTAGAACTC
DNA 2: TTGGCACCCGAGAATTCCA
modifications: constant regions annealed to DNA blockers; guide miR-122 5' phosphate
B14: GTACTTCG (ssRNA)
RNA 1: B1 RNA 1 with A27G, G29A
RNA 2: UGGAGUGUGACAAUGGUGUUUG
DNA 1: GATCGTCGGACTGTAGAACTC
DNA 2: TTGGCACCCGAGAATTCCA
modifications: constant regions annealed to DNA blockers; guide miR-122 5' phosphate
B15: ATACTCTG (ssRNA)
RNA 1: B1 RNA 1 with G29A, U32C, C33U
RNA 2: UGGAGUGUGACAAUGGUGUUUG
DNA 1: GATCGTCGGACTGTAGAACTC
DNA 2: TTGGCACCCGAGAATTCCA
modifications: constant regions annealed to DNA blockers; guide miR-122 5' phosphate
B16: GCACCTTG (ssRNA)
RNA 1: B1 RNA 1 with A27G, U28C, G29A, U31C, C33U
RNA 2: UGGAGUGUGACAAUGGUGUUUG
DNA 1: GATCGTCGGACTGTAGAACTC
DNA 2: TTGGCACCCGAGAATTCCA
modifications: constant regions annealed to DNA blockers; guide miR-122 5' phosphate
B17: ACGTTCCG (ssRNA)
RNA 1: B1 RNA 1 with U28C, C30U, U32C
RNA 2: UGGAGUGUGACAAUGGUGUUUG
DNA 1: GATCGTCGGACTGTAGAACTC
DNA 2: TTGGCACCCGAGAATTCCA
modifications: constant regions annealed to DNA blockers; guide miR-122 5' phosphate
B18: ACATTTTG (ssRNA)
RNA 1: B1 RNA 1 with U28C, G29A, C30U, C33U
RNA 2: UGGAGUGUGACAAUGGUGUUUG
DNA 1: GATCGTCGGACTGTAGAACTC
DNA 2: TTGGCACCCGAGAATTCCA
modifications: constant regions annealed to DNA blockers; guide miR-122 5' phosphate
B19: ACATCTTA (ssRNA)
RNA 1: B1 RNA 1 with U28C, G29A, C30U, U31C, C33U, G34A
RNA 2: UGGAGUGUGACAAUGGUGUUUG
DNA 1: GATCGTCGGACTGTAGAACTC
DNA 2: TTGGCACCCGAGAATTCCA
modifications: constant regions annealed to DNA blockers; guide miR-122 5' phosphate
B20: ACATCTTG (ssRNA)
RNA 1: B1 RNA 1 with U28C, G29A, C30U, U31C, C33U
RNA 2: UGGAGUGUGACAAUGGUGUUUG
DNA 1: GATCGTCGGACTGTAGAACTC
DNA 2: TTGGCACCCGAGAATTCCA
modifications: constant regions annealed to DNA blockers; guide miR-122 5' phosphate
B21: ATATCTCG (ssRNA)
RNA 1: B1 RNA 1 with G29A, C30U, U31C
RNA 2: UGGAGUGUGACAAUGGUGUUUG
DNA 1: GATCGTCGGACTGTAGAACTC
DNA 2: TTGGCACCCGAGAATTCCA
modifications: constant regions annealed to DNA blockers; guide miR-122 5' phosphate
B22: ACATTTCG (ssRNA)
RNA 1: B1 RNA 1 with U28C, G29A, C30U
RNA 2: UGGAGUGUGACAAUGGUGUUUG
DNA 1: GATCGTCGGACTGTAGAACTC
DNA 2: TTGGCACCCGAGAATTCCA
modifications: constant regions annealed to DNA blockers; guide miR-122 5' phosphate
B23: ATGCTTTG (ssRNA)
RNA 1: B1 RNA 1 with C33U
RNA 2: UGGAGUGUGACAAUGGUGUUUG
DNA 1: GATCGTCGGACTGTAGAACTC
DNA 2: TTGGCACCCGAGAATTCCA
modifications: constant regions annealed to DNA blockers; guide miR-122 5' phosphate

Experiments:
Test in all cases: RNA Bind-n-Seq (nitrocellulose filter binding and sequencing); miR-122 guide loaded in AGO2; 60 min incubation; 30 mM Tris pH 8.0, 100 mM potassium acetate, 2 mM magnesium acetate, 0.5 mM TCEP, 0.005% NP-40, 0.01 mg/ml yeast tRNA; 3 nM AGO2-miR-122, 100 nM RNA library; 60; high values mean tight binding
Conditions in all cases: protein: recombinant; tags: His6 (N-terminal, pFastBac HTA)
AGO2 L192P = AGO2 L192P (Homo sapiens, UniProt Q9UKV8 1-859, L192P;S387D;S824A;S828D;S831D;S834A)
Sequence of AGO2 L192P (Q9UKV8 whole entry L192P/S387D/S824A/S828D/S831D/S834A): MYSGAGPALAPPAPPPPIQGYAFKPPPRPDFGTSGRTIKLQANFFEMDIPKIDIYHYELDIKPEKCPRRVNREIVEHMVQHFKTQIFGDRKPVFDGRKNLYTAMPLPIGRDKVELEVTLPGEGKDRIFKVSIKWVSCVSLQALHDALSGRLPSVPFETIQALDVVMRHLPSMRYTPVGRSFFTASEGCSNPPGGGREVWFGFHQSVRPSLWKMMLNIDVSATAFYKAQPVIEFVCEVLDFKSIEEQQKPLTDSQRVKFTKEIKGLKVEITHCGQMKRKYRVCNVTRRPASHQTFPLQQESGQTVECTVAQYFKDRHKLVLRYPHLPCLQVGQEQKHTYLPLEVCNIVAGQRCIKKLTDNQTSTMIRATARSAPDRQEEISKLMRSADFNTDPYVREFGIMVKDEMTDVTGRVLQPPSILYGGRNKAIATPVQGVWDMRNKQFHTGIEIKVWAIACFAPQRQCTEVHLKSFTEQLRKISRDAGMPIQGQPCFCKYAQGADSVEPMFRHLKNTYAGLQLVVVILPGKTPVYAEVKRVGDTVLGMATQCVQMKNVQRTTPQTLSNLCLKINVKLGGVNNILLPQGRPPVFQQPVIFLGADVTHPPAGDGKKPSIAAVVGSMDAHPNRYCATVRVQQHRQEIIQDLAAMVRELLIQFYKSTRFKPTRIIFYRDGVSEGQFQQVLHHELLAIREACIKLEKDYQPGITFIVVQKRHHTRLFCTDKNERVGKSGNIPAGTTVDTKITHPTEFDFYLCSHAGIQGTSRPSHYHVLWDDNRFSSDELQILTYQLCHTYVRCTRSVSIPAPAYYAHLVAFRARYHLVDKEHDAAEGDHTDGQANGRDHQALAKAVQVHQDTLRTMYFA
How it was run: (§1)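 Fold enrichment is each target's read fraction divided by its read fraction in the input library. Sf9 insect cells expressed His-tagged AGO2 from baculovirus; the protein was loaded with a synthetic guide RNA and purified by Ni-NTA and a biotinylated capture oligo. The bound RNA was extracted, reverse-transcribed, barcode-amplified and sequenced on Illumina.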

AGO2 A367P = AGO2 A367P (Homo sapiens, UniProt Q9UKV8 1-859, A367P;S387D;S824A;S828D;S831D;S834A)
Sequence of AGO2 A367P (Q9UKV8 whole entry A367P/S387D/S824A/S828D/S831D/S834A): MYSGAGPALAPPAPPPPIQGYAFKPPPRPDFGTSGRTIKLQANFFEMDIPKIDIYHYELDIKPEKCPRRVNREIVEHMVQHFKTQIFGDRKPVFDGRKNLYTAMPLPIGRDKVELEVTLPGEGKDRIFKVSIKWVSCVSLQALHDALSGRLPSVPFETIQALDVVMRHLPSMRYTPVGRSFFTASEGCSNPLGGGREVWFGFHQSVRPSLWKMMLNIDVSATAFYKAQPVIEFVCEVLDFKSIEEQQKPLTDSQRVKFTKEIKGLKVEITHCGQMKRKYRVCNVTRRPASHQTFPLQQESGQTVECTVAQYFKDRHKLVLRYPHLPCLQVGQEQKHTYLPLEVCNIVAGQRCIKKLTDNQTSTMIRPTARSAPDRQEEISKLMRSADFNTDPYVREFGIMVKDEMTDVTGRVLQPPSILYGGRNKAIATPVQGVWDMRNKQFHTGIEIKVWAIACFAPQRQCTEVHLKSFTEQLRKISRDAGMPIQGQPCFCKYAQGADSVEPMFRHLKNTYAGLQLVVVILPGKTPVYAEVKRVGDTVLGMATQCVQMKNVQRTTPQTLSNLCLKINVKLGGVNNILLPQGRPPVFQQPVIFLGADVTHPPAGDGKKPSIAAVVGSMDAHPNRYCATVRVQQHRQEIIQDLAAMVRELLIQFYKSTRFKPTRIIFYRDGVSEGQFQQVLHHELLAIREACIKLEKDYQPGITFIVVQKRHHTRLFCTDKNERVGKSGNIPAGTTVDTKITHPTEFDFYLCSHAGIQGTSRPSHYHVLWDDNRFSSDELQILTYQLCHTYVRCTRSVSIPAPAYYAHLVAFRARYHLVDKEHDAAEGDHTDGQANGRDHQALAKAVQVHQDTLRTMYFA
How it was run: as §1

AGO2 T357M = AGO2 T357M (Homo sapiens, UniProt Q9UKV8 1-859, T357M;S387D;S824A;S828D;S831D;S834A)
Sequence of AGO2 T357M (Q9UKV8 whole entry T357M/S387D/S824A/S828D/S831D/S834A): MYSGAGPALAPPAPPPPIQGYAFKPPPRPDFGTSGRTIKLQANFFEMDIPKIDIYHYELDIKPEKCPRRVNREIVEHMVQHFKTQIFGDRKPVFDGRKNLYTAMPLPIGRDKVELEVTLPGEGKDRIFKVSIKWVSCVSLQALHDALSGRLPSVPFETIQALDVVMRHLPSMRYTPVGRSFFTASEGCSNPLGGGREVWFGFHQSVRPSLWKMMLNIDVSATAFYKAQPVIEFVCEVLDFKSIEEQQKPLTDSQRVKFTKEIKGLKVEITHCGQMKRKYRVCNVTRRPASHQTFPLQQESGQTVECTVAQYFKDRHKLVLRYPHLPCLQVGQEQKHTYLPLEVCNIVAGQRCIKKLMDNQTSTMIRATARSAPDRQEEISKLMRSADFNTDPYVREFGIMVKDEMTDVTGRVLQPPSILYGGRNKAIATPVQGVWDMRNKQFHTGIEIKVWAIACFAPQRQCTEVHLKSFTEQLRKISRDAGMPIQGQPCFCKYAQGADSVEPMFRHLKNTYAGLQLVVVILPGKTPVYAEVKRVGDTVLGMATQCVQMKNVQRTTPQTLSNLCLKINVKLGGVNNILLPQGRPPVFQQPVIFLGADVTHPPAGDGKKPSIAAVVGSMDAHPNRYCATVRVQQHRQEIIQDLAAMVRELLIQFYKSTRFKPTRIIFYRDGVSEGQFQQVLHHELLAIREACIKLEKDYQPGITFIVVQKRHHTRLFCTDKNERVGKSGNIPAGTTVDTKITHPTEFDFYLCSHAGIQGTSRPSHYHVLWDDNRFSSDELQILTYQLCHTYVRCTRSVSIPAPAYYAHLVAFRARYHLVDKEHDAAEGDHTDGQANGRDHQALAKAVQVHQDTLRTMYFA
How it was run: as §1

AGO2 F182del = AGO2 F182del (Homo sapiens, UniProt Q9UKV8 1-859, S387D;S824A;S828D;S831D;S834A;del182-182)
Sequence of AGO2 F182del (Q9UKV8 other isoform, or with tags, fused parts or gaps S387D;S824A;S828D;S831D;S834A;del182-182): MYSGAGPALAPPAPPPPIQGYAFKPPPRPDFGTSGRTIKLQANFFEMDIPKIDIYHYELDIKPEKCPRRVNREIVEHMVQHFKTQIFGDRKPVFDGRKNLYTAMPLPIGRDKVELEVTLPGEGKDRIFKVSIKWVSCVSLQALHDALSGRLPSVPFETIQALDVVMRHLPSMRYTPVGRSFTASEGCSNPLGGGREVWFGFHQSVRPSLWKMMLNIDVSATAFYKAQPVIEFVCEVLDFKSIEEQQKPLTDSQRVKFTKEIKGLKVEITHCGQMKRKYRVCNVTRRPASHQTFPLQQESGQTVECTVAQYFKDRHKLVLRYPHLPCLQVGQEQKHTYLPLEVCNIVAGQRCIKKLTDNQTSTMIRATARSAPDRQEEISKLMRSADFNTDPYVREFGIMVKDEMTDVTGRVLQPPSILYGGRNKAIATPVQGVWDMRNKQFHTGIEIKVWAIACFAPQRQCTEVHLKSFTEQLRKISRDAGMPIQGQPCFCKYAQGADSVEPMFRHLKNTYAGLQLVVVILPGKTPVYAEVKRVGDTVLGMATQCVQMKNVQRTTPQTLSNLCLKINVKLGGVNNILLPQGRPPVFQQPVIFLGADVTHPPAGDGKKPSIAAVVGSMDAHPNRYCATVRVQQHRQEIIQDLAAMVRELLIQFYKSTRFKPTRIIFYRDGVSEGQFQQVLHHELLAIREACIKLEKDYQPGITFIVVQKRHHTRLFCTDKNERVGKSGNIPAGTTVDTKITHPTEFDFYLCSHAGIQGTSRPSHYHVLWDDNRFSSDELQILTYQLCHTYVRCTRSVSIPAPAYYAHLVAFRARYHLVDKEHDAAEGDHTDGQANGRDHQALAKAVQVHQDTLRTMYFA
How it was run: as §1

Binder | binding signal (AGO2 L192P) | binding signal (AGO2 A367P) | binding signal (AGO2 T357M) | binding signal (AGO2 F182del)
B1 | 0.336 fold enrichment over input | 0.127 fold enrichment over input | 0.474 fold enrichment over input | –
B2 | 0.339 fold enrichment over input | 0.127 fold enrichment over input | 0.409 fold enrichment over input | –
B3 | 0.406 fold enrichment over input | 0.138 fold enrichment over input | 0.509 fold enrichment over input | –
B4 | 0.346 fold enrichment over input | 0.139 fold enrichment over input | 0.445 fold enrichment over input | –
B5 | 0.349 fold enrichment over input | 0.123 fold enrichment over input | 0.425 fold enrichment over input | –
B6 | 0.358 fold enrichment over input | 0.123 fold enrichment over input | 0.475 fold enrichment over input | –
B7 | 0.358 fold enrichment over input | 0.127 fold enrichment over input | 0.486 fold enrichment over input | –
B8 | 0.332 fold enrichment over input | 0.134 fold enrichment over input | 0.423 fold enrichment over input | –
B9 | 0.493 fold enrichment over input | 0.178 fold enrichment over input | 0.557 fold enrichment over input | 0.309 fold enrichment over input
B10 | 0.467 fold enrichment over input | 0.17 fold enrichment over input | 0.569 fold enrichment over input | –
B11 | 0.319 fold enrichment over input | 0.134 fold enrichment over input | 0.501 fold enrichment over input | –
B12 | 0.316 fold enrichment over input | – | 0.415 fold enrichment over input | –
B13 | 0.319 fold enrichment over input | 0.125 fold enrichment over input | 0.416 fold enrichment over input | –
B14 | 0.351 fold enrichment over input | 0.13 fold enrichment over input | 0.538 fold enrichment over input | –
B15 | 0.349 fold enrichment over input | 0.134 fold enrichment over input | 0.504 fold enrichment over input | –
B16 | 0.387 fold enrichment over input | 0.154 fold enrichment over input | 0.503 fold enrichment over input | –
B17 | 0.361 fold enrichment over input | 0.128 fold enrichment over input | 0.44 fold enrichment over input | –
B18 | 0.41 fold enrichment over input | 0.143 fold enrichment over input | 0.537 fold enrichment over input | –
B19 | 0.519 fold enrichment over input | 0.197 fold enrichment over input | 0.562 fold enrichment over input | 0.33 fold enrichment over input
B20 | 0.386 fold enrichment over input | 0.135 fold enrichment over input | 0.458 fold enrichment over input | –
B21 | 0.351 fold enrichment over input | 0.124 fold enrichment over input | 0.398 fold enrichment over input | –
B22 | 0.421 fold enrichment over input | 0.151 fold enrichment over input | 0.514 fold enrichment over input | –
B23 | 0.354 fold enrichment over input | 0.12 fold enrichment over input | 0.455 fold enrichment over input | –
